PLK1 PBD inh = inhibitors of human PLK1 polo-box domain binding; hit rate 2.8% among 360,000; Plk1 PBD binding of FITC phosphopeptide, fluorescence polarization; Potency, µM, hits mostly inhibitors; P53350; note: series mostly up to about 57 µM; nearly all actives have a fitted effect of over 65% in size
Target sequence (P53350 whole entry, looked up, the tested form may be a part): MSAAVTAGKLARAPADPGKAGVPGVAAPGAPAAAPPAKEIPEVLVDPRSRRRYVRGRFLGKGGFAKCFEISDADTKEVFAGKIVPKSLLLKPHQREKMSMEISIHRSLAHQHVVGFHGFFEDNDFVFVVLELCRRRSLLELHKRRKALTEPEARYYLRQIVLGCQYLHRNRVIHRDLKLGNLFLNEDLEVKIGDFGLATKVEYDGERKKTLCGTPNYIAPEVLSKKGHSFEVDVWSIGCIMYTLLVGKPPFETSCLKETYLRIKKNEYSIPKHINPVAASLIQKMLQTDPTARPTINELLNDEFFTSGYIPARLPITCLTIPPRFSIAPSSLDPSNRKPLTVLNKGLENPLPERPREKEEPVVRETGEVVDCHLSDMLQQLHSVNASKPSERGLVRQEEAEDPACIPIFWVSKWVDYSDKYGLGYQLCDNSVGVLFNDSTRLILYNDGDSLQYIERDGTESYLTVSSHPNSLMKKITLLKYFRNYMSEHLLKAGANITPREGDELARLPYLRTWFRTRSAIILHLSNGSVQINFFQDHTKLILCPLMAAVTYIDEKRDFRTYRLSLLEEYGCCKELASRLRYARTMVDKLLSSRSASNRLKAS
HP1b chromo inh = HP1-beta chromodomain-methylated histone interaction inhibition; P83916; AlphaScreen HP1-beta / biotin-H3K9me3 peptide binding; hit rate 0.56% among 390,000; Potency, µM (doses to about 114 µM), actives largely listed as inhibitors; note: nearly all actives have a fitted effect of over 70% in size
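AlphaScreen: HP1-beta (50 nM) preformed 30 min with biotin-H3(1-18)K9me3 peptide (50 nM) in PBS pH 7.4, 0.01% Tween-20. Compound added for 30 min at RT, then streptavidin donor/nickel chelate acceptor beads (10 ug/mL) for 30 min.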
G9a block = inhibitors of human histone lysine methyltransferase G9a; G9a H3K9 monomethylation, AlphaScreen, 2 h; Q96KQ7; hit rate 8.8% among 350,000; Potency, µM (series often up to 102 µM), actives largely listed as inhibitors; note: nearly all actives have a fitted effect of over 75% in size
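Enzyme 20 nM + cpd, 15 min RT; add b-H3K9 pep 500 nM / SAM 20 uM; 2 h RT; anti-H3K9me1 Ab 0.5 ug/mL + SA donor / anti-rabbit acceptor beads 20 ug/mL each, 10 min; AlphaScreen read.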
BAZ2B inh = BAZ2B (human) inhibition; Q9UIF8; AlphaScreen BAZ2B-H3K14Ac peptide displacement; Potency, µM (titrated, usually from 114 µM), usual class: inhibitors; hit rate 4.4% among 360,000; note: nearly all actives have a fitted effect of over 60% in size
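Inhibition is scored as reduced AlphaScreen emission. The BAZ2B/b-H3(5-23)K14Ac complex (50 nM each) in PBS pH 7.4, 0.01% Tween-20 meets compound (up to 110 uM) for 30 min at RT before bead addition.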
JMJD2A Tudor inh = inhibitors of human JMJD2A Tudor domain; AlphaScreen JMJD2A-Tudor / H3K4me3 peptide binding; AID 504339; Potency, µM (highest dose often 114 µM), actives largely listed as inhibitors; O75164; hit rate 4.4% among 390,000; note: nearly all actives have a fitted effect of over 50% in size
PI5P4K alpha inh = inhibitors of human PI5P4K alpha. hit rate 1.2% among 330,000. PI5P4Kalpha enzyme, ADP-Glo luminescence, 60 min; active compounds read low. AID 652105. max response, %; active = max response of -50% or lower; inconclusive = between -30% and -50%; inactive = -30% or higher; note: value at the top dose of about 77 µM
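ADP-Glo luminescence end-point read after a 60 min room-temperature kinase reaction of PI5P4Kalpha plus substrate, initiated with ATP at 5 microM final. Buffer: 0.038 M HEPES pH 7.4, EGTA, 0.1% CHAPS, 5% DMSO.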
Numbers stand for hits; i = inactive; ? = inconclusive; nt = no result shown; ! = not confirmed by another sample; [ ] = another dose, or the depositor's remark. Sampled rows, rich in hits. Any-hit rate of the full collection: about 12%. Unless noted, calls come from the whole dose curve; as a rule, active = well fitted curve in the direction sought with a large enough effect; inconclusive = small, poorly fitted or top-dose-only effect, or another doubt; inactive = no such curve, though single readings can be large; an effect the other way counts as inactive or inconclusive.

SMILES	PLK1 PBD inh	HP1b chromo inh	G9a block	BAZ2B inh	JMJD2A Tudor inh	PI5P4K alpha inh
Clc1ccc(N2O[C@H]3C=C[C@@H]2C3)nc1	29.9µM	nt	nt	nt	nt	?
Cc1ccc(C)c(NC(=O)Cn2cc(C(=O)c3cccs3)c3ccccc32)c1	nt	i	i	i	i	nt
Oc1nc(-c2ccc(Cl)cc2)n2ccncc12	i	i	14µM	79µM	?	i
COc1ccc(CCNC(=O)Cc2c(C)c3cc4c(C(C)(C)C)coc4c(C)c3oc2=O)cc1OC	nt	i	i	i	i	nt
CCOC(=O)c1cc2c(=O)n3ccccc3nc2n(CCCOC)c1=NC(=O)c1cc2ccccc2o1	nt	i	i	i	i	nt
CCOCCCN(C(=O)Cn1nnc(-c2ccc(OC)c(OC)c2)n1)C(C(=O)NCC1CCCO1)c1ccc(F)cc1 (stereo not drawn)	i	i	i	i	i	i
COc1cc(OC)c(OC)cc1/C=N/NC(=O)C[n+]1ccccc1	i	i	i	i	i	i
CCOc1cc(/C=C2/C(=N)N3C(=NC2=O)SN=C3S(=O)(=O)C(C)C)ccc1OC(=O)c1ccco1	26.7µM	i	35.5µM	i	i	-83.1
NCCCC(N)(C(=O)O)C(F)F (stereo not drawn)	i	i	7.1µM!	?	i	i
COCc1c(C(=O)OCC(=O)c2ccc[nH]2)oc2ccccc12	i	i	nt	nt	i	i
Cc1ccc(NS(=O)(=O)c2ccc3[nH]c4c(c3c2)CCCCCC4)cc1	nt	i	?	39.8µM	?	nt
O=C(COC(=O)c1nc(Cl)ccc1Cl)Nc1ccc(Cl)cn1	i	i	i[12.7 µM]	i	i	i
CCOc1cc(/C=N/Nc2nc(-c3cccs3)c(NC(C)=O)s2)ccc1O	27µM	20µM	20µM	40µM	28µM	?
CC(=O)Nc1ccc(-c2ccnc3c2CC(C)(C(=O)NCCc2ccccc2)O3)cc1 (stereo not drawn)	i	nt	nt	nt	nt	i
CN(C)c1ccc(N=Nc2ccccc2Br)cc1	i	5.01µM	3.55µM	4.47µM	10µM	i
Cc1cccc(C)c1N1CCN(C(=O)N2CCOCC2)CC1	?	i	35µM	i	?	i
Cc1ccc(C)c(N2CCN(C(=O)Cn3cnc4nc5c(cc4c3=O)CCCC5)CC2)c1	nt	i	?	i	i	nt
COc1ccc(-c2cc(C(=O)N3CCN(c4ccccc4O)CC3)c3ccccc3n2)cc1	i	i	?	i	i	i
Cc1ccc(C(=O)CNc2ccccc2C)cc1	i	i	?	i	i	i
Cc1ccc(C(c2nnnn2C2CCCCC2)N2CCc3ccccc32)cc1 (stereo not drawn)	i	i	i	i	i	i
Cc1cnc(NC(=O)CCNC(=O)c2ccc([N+](=O)[O-])cc2)s1	27µM	?	i	i	?	i
O=[N+]([O-])c1ccc(Sc2ccccc2)nc1	i	i	i	i	?	i
O=C(CCO)c1ccc(O)cc1	i	?	?	13µM	20µM	-65
CC1(C(=O)Nc2ccc3c(c2)OCCO3)CSCC(=O)N1CCc1ccccc1F (stereo not drawn)	i	nt	nt	nt	nt	i
CNc1cc(NS(=O)(=O)c2ccc(N)cc2)nc(NC)n1	i	i	i[12.7 µM]	50µM	89µM	i
COc1ccc(N2CCN(CCCNC(=O)c3cc(Nc4ccc(OC)cc4OC)nc4ccccc34)CC2)cc1	nt	?	13µM	16µM	25µM	nt
CC(C)CN1C(=O)c2ccc(C(=O)Nc3ccccc3C(=O)O)cc2C1=O	23.8µM	i	?	i	22.4µM	-63.7
O=C1CCc2cccc(O)c2N1	i	i	nt	nt	79µM	i
CCOC(=O)[C@]12CCCC=C1N(Cc1ccc(Cl)cc1Cl)C(=O)[C@H](CC(=O)NCCc1ccccc1OC)C2	i	nt	nt	nt	nt	i
Cc1ccc(SCc2nc(-c3ccncc3)no2)cc1	3µM	i	i[12.7 µM]	i	?	?

Bioassay records (PubChem)
